Measured values from ChEMBL document CHEMBL3988442, “University of Dundee, Small-Polar-MMV Screening Library” (2021).

Each compound was assayed against AMP-activated protein kinase, AMPK (Homo sapiens) (UniProt P54646+O43741+P54619+Q9UGJ0+Q9Y478+Q13131+Q9UGI9) (assay: AMP-dependent Kinase enzyme assay. An in vitro enzyme assay that detects ADP turnover that is directly proportional to AMPK activity. This uses naive AMPK that is activated during the assay with MK-8722). Conditions: 30 µM.
Format: functional
Set-up: scale not given: direction of the effect not stated beside the values

For `CC(C)c1cc(C2CCN(C(=O)Cn3cncn3)CC2)[nH]n1`, which Percent Effect is on record?
Its Percent Effect is 29.2%.

Which Percent Effect does the source give for `CC(C)(C)c1noc(CCC(=O)N2CCNC(=O)C2)n1` here?
The Percent Effect was -9.99%.

`Cc1ccnc(NC(=O)c2ccc(C)o2)c1` was tested. Which Percent Effect did it give?
The Percent Effect was 9.16%.

How did the Percent Effect turn out when `CN(C)CCNC(=O)CCC1CCN(C(=O)c2ccc(O)cn2)CC1` was run?
Its Percent Effect is 7.4%.

For `COc1cccc(OCC2CCCN(c3cc(C(N)=O)ccn3)C2)c1` (stereo not drawn), which Percent Effect is on record?
The Percent Effect was 4.97%.

`COc1ccc(N2CCN(Cc3nc(CSC)no3)C(C)C2=O)cc1` (stereo not drawn) was tested. Which Percent Effect did it give?
Its Percent Effect is 4.28%.

How did the Percent Effect turn out when `Clc1snnc1CN(Cc1cccs1)C1CC1` was run?
The Percent Effect was 3.68%.

With `CC(NC(=O)NC1CCN(Cc2ccncc2)CC1)c1ccccc1F` (stereo not drawn) as the compound, how does the Percent Effect read?
Its Percent Effect is -3.35%.

`CC(C)(C)CN(CCC#N)C(=O)Nc1cccc(N2CCNC2=O)c1` was tested. Which Percent Effect did it give?
The Percent Effect was -2.8%.

How did the Percent Effect turn out when `O=C(Cn1cccnc1=O)NCc1cccnc1OCC(F)(F)F` was run?
The Percent Effect was 0.146%.

With `COc1ccccc1CN(C)C(=O)C[S+]([O-])Cc1cc(C)on1` (stereo not drawn) as the compound, how does the Percent Effect read?
Its Percent Effect is -2.86%.

With `O=C1CN([C@@H]2CC[C@@H](NS(=O)(=O)c3ccccc3F)[C@H]2O)CCN1` as the compound, how does the Percent Effect read?
The Percent Effect was -4.46%.

Which Percent Effect does the source give for `Cc1nc(C)n(CCC(=O)NCC2CCCOC2)n1` (stereo not drawn) here?
The Percent Effect was 10.8%.

How did the Percent Effect turn out when `O=C(NC1CCCCC1)N1CCC(n2cc(-c3ccccn3)nn2)CC1` was run?
Its Percent Effect is -1.68%.

With `CN(CCc1ccccn1)CCc1nccs1` as the compound, how does the Percent Effect read?
The Percent Effect was 0.423%.

How did the Percent Effect turn out when `COc1ccc2c(c1)CCCC2CC(=O)O` (stereo not drawn) was run?
Its Percent Effect is -8.39%.

Which Percent Effect does the source give for `CNc1ccc(C2CN(c3cc(C)ncn3)CCO2)nc1` (stereo not drawn) here?
Its Percent Effect is 10.8%.

With `COc1ccc2nc(CNC(=O)C3CC4(CCNCC4)CN3C)[nH]c2c1` (stereo not drawn) as the compound, how does the Percent Effect read?
Its Percent Effect is -3.99%.
